Assay results reported in PubChem BioAssay AID1159580 (chemical genetic matrix, 2015).
Several values for one entry are separate records, joined by “and”; a condition that tells them apart may be missing. Equal entries are not always repeated. The campaign covered roughly 5,500 compounds. About 2,000 (36%) were called active. Another 18% or so got no clear call; they are omitted. Rule as the data show it: active = normalized growth mostly below about 0.91 (no sharp cut-off); inconclusive = no clear call, values can overlap the other calls; inactive = mostly above about 0.92. The list shows a part of the results.

Test: chemical genetic growth profiling, strain panel (AID 1159580);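 also: tested at 20 µM; growth read once vehicle control cultures reached saturation at 30 °C; 1 = growth at the plate median or of vehicle wells; lower values mean less growth of the strain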
Conditions: S. cerevisiae deletion strains, growth OD

Measured: normalized growth

NC[C@@H]1O[C@H](O[C@@H]2[C@@H](CO)OC(O[C@@H]3[C@@H](O)[C@H](N)C[C@H](N)[C@H]3OC3O[C@H](CN)[C@@H](O)[C@H](O)[C@H]3N)[C@@H]2O)[C@H](N)[C@@H](O)[C@@H]1O (some centres not stated)
inactive: locus YAL013W, strain DEP1, stronger effect = lower value 1 | locus YAL021C, strain ccr4, stronger effect = lower value 1.01 | locus YAL026C, strain drs2, stronger effect = lower value 1.02 | locus YAL030W, strain snc1, stronger effect = lower value 1.02 | locus YBL061C, strain skt5, stronger effect = lower value 1.03 | locus YBR009C, strain hhf1, stronger effect = lower value 1.03 | locus YBR021W, strain FUR4, stronger effect = lower value 0.966 | locus YBR023C, strain chs3, stronger effect = lower value 1.06 | locus YBR171W, strain sec66, stronger effect = lower value 1.04 | locus YBR229C, strain ROT2, stronger effect = lower value 1 | locus YBR231C, strain swc5, stronger effect = lower value 1.01 | locus YBR279W, strain paf1, stronger effect = lower value 1.01 | locus YCL011C, strain gbp2, stronger effect = lower value 1.03 | locus YCL016C, strain dcc1, stronger effect = lower value 1.05 | locus YCL029C, strain bik1, stronger effect = lower value 1.02 | locus YCL061C, strain MRC1, stronger effect = lower value 1.01 | locus YCL069W, strain vba3, stronger effect = lower value 1.02 | locus YCR088W, strain abp1, stronger effect = lower value 1.02 | locus YDL005C, strain med2, stronger effect = lower value 1.01 | locus YDL035C, strain GPR1, stronger effect = lower value 1.01 | locus YDL040C, strain nat1, stronger effect = lower value 1.02 | locus YDL074C, strain BRE1, stronger effect = lower value 1.01 | locus YDL101C, strain DUN1, stronger effect = lower value 1.01 | locus YDL134C, strain PPH21, stronger effect = lower value 1 | locus YDL185W, strain tfp1, stronger effect = lower value 1.01 | locus YDL192W, strain arf1, stronger effect = lower value 1.02 | locus YDR001C, strain nth1, stronger effect = lower value 1.02 | locus YDR069C, strain doa4, stronger effect = lower value 1.03 | locus YDR101C, strain arx1, stronger effect = lower value 1 | locus YDR137W, strain rgp1, stronger effect = lower value 1.06 | locus YDR150W, strain NUM1, stronger effect = lower value 1.01 | locus YDR159W, strain sac3, stronger effect = lower value 0.997 | locus YDR162C, strain NBP2, stronger effect = lower value 1.01 | locus YDR195W, strain ref2 1.01 | locus YDR297W, strain sur2, stronger effect = lower value 1.02 | locus YDR318W, strain mcm21, stronger effect = lower value 1.01 | locus YDR334W, strain swr1, stronger effect = lower value 1.02 | locus YDR335W, strain msn5, stronger effect = lower value 1.02 | locus YDR388W, stronger effect = lower value 1.01 | locus YDR392W, strain spt3, stronger effect = lower value 0.944 | locus YDR502C, strain sam2, stronger effect = lower value 1.03 | locus YEL003W, strain gim4, stronger effect = lower value 1.02 | locus YEL037C, strain rad23, stronger effect = lower value 1.03 | locus YEL061C, strain CIN8 (second series), stronger effect = lower value 1.03 | locus YEL061C, strain CIN8, stronger effect = lower value 1.01 | locus YER015W, strain faa2, stronger effect = lower value 1.03 | locus YER016W, strain bim1, stronger effect = lower value 1.02 | locus YER110C, stronger effect = lower value 1.01 | locus YER111C, strain swi4, stronger effect = lower value 1.02 | locus YER155C, strain BEM2 (second series), stronger effect = lower value 0.973 | locus YER155C, strain BEM2, stronger effect = lower value 1.01 | locus YER167W, strain BCK2, stronger effect = lower value 1.02 | locus YFR010W, strain ubp6, stronger effect = lower value 1.03 | locus YGL078C, strain dbp3, stronger effect = lower value 1.01 | locus YGL086W, strain mad1, stronger effect = lower value 1 | locus YGL167C, strain pmr1, stronger effect = lower value 1.03 | locus YGL173C, strain kem1, stronger effect = lower value 1.03 | locus YGL227W, strain vid30, stronger effect = lower value 1.03 | locus YGL240W, strain doc1, stronger effect = lower value 1 | locus YGL248W, strain PDE1, stronger effect = lower value 1.01 | locus YGL253W, strain hxk2, stronger effect = lower value 1.03 | locus YGR078C, strain PAC10, stronger effect = lower value 1.02 | locus YGR135W, strain pre9, stronger effect = lower value 1.07 | locus YGR229C, strain SMI1, stronger effect = lower value 1 | locus YGR252W, strain gcn5, stronger effect = lower value 0.957 | locus YHR013C, strain ard1, stronger effect = lower value 1.05 | locus YHR027C, strain rpn1, stronger effect = lower value 1.03 | locus YHR030C, strain SLT2, stronger effect = lower value 1.02 and 0.985 | locus YHR079C, strain IRE1 (second series), stronger effect = lower value 1.02 | locus YHR079C, strain IRE1, stronger effect = lower value 0.983 | locus YHR094C, strain hxt1, stronger effect = lower value 1.01 | locus YHR129C, strain ARP1, stronger effect = lower value 1 | locus YHR142W, strain chs7, stronger effect = lower value 1.05 | locus YHR200W, strain rpn10, stronger effect = lower value 1.03 | locus YIL066C, strain RNR3, stronger effect = lower value 1.03 | locus YIL073C, strain SPO22, stronger effect = lower value 1.07 | locus YIL125W, strain kgd1, stronger effect = lower value 1.02 | locus YIR030C, strain dcg1, stronger effect = lower value 1.01 | locus YJL092W, strain hpr5, stronger effect = lower value 1.03 | locus YJL095W, strain BCK1 (second series), stronger effect = lower value 1.03 | locus YJL095W, strain BCK1, stronger effect = lower value 1.02 and 0.991 | locus YJL115W, strain asf1, stronger effect = lower value 1.03 | locus YJL129C, strain trk1, stronger effect = lower value 1.06 | locus YJL134W, strain LCB3, stronger effect = lower value 0.993 | locus YJL154C, strain vps35, stronger effect = lower value 1.02 | locus YJL164C, strain tpk1, stronger effect = lower value 1.01 | locus YJL166W, strain qcr8, stronger effect = lower value 1.04 | locus YJL168C, strain set2, stronger effect = lower value 1.01 | locus YJL187C, strain SWE1 (second series), stronger effect = lower value 1.01 | locus YJL187C, strain SWE1, stronger effect = lower value 1.01 | locus YJR043C, strain POL32, stronger effect = lower value 1.01 | locus YJR066W, strain TOR1, stronger effect = lower value 0.929
